Our source for the composite z-score values is PubChem BioAssay.

The target in this assay is Fibroblast growth factor 2 (Homo sapiens) (UniProt P09038). Description: FGF2 binders on small-molecule microarrays, primary screen, biochemical, small-molecule microarray, 635/667 nm fluorescence (AID 1133). Conditions: small-molecule microarray binding, FGF2, fluorescence 635/667; higher = more signal.
Sequence of Fibroblast growth factor 2 (Homo sapiens) (P09038 whole entry, looked up): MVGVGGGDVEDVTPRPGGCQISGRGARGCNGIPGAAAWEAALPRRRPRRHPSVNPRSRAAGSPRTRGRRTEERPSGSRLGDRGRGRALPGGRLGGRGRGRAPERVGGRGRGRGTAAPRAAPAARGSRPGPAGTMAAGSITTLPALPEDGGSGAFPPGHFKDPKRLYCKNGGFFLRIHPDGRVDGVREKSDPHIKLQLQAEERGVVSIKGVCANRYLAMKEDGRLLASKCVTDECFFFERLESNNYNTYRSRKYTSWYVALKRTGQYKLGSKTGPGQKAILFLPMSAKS
In turn, `CC(CCN1CCCc2nc(C)c(C)cc21)=NOC(C)CN1CCCCc2nc(C)c(C)cc21` (centres undefined) came in with a composite z-score of 0.785.

`CCN1C(=O)[C@@H]2[C@H]3C(=CC[C@@H]2C1=O)C1(OCCCO1)[C@H]1O[C@H]1[C@H]3O`: the composite z-score amounted to 0.944.

In turn, `Cc1ccc(S(=O)(=O)N[C@@H]2COC(=O)[C@@H](C)COC(=O)CC=C[C@H]2C)cc1` registered a composite z-score of 0.636.

For the compound `COC(=O)C1=C(C)N(Cc2ccccc2)[C@]23O[C@](C(=O)OC)(C(=O)N2[C@@H]1c1ccccc1)C(C(=O)OC)=C3C(=O)OC`, the composite z-score was determined as 0.808.

The compound `CC(C)CON=C1C[C@@H](O)[C@@H](O)[C@@H]2[C@@H]3C(=O)N(c4ccc(F)cc4F)C(=O)[C@@H]3CC[C@H]12` came in with a composite z-score of 0.375.

Compound `CCOC(=O)CCN1C(=O)[C@H]2[C@H]3[C@H](O)[C@H](O)CC(=NOCC(C)C)[C@H]3CC[C@H]2C1=O` showed a composite z-score of -0.0435.

`CC(C)=CCCC(C)=CCON=C1C[C@@H](O)[C@@H](O)[C@@H]2[C@@H]3C(=O)N(C(C)(C)C)C(=O)[C@@H]3CC[C@H]12` registered a composite z-score of 0.248.

Turning to `C[C@H]1CC[C@H]2C(=O)O[C@H](COc3ccc(C(C)(C)C)cc3)CN2[C@@H]1c1ccc(Br)cc1`, the composite z-score was -0.101.

The compound `COC(=O)CC=C[C@@H](C)[C@@H](C=NO[C@@H]1O[C@H](COC(C)=O)[C@@H](OC(C)=O)[C@H](OC(C)=O)[C@H]1OC(C)=O)NS(=O)(=O)c1ccc(C)cc1` gave a composite z-score of 0.35.

In turn, `CCOC(=O)[C@H](CC(C)C)NC(=O)CCC1CC(OC(=O)NCc2cccc3ccccc23)CC2(CCCC(COC(=O)NCc3ccncc3)O2)O1` (some centres undefined) displayed a composite z-score of 1.58.

The compound `CC(CCN1CCCc2nc(C)c(C)cc21)=NO[C@@H](C)c1cc(-c2c(C)cc(C)cc2C)no1` came in with a composite z-score of 0.388.

On to `O=C1[C@H]2[C@H]3[C@H](O)[C@H](O)CC(=NO[C@@H]4O[C@H](CO)[C@@H](O)[C@H](O)[C@H]4O)[C@H]3CC[C@H]2C(=O)N1c1cccc(Oc2ccccc2)c1`, for which the composite z-score came out at 0.445.

The compound `CCOC(=O)NN=C1C[C@@H](O)[C@@H](O)[C@@H]2[C@@H]3C(=O)N(c4ccc(F)cc4F)C(=O)[C@@H]3CC[C@@H]12` came in with a composite z-score of 0.187.

`C[C@H]1CC[C@H]2C(=O)OC(CO)CN2[C@@H]1c1ccc(Br)cc1` (some centres undefined) returned a composite z-score of -0.153.

The compound `Cn1c(=O)n2n(c1=O)[C@H]1[C@H](O)[C@@H]3O[C@@H]3C(=NOCc3ccccc3)[C@H]1CC2` came in with a composite z-score of -0.478.

In the case of `O=c1n(-c2ccccc2)c(=O)n2n1CC[C@@H]1C(=NOCc3ccccc3)[C@H]3O[C@H]3[C@@H](O)[C@@H]12`, the composite z-score is 0.373.

`C[C@@H]1CC[C@H]2C(=O)O[C@@H](Cc3ccccc3)CN2[C@H]1c1ccc(Br)cc1` came in with a composite z-score of 0.297.

On to `CO[C@H]1COC(=O)[C@@H](C)COC(=O)[C@H](C)NC(=O)CC=C[C@H]1C`, for which the composite z-score was 0.871.

Consider `CO[C@H]1COC(=O)CC=C[C@H](C)[C@@H](OC)COC(=O)[C@@H](C)COC(=O)CC=C[C@@H]1C`, for which the composite z-score worked out at 1.77.

For `COC(=O)CC=C[C@@H](C)[C@@H](C=NOCC[C@@H]1C=C[C@H](OC(C)=O)[C@@H](COC(C)=O)O1)NS(=O)(=O)c1ccc(C)cc1`, the composite z-score was determined as 0.237.

Compound `CCOC(=O)CCN1C(=O)[C@H]2[C@H]3[C@H](O)[C@H](O)CC(=NNC(=O)OCc4ccccc4)[C@@H]3CC[C@H]2C1=O` yielded a composite z-score of 0.55.

`CC(C)=CCCC(C)=CCON=C1C[C@@H](O)[C@@H](O)[C@@H]2[C@@H]3C(=O)N(Cc4ccccc4)C(=O)[C@@H]3CC[C@@H]12` showed a composite z-score of 1.44.

For the compound `C[C@@H](ON=C1[C@H]2CCn3c(=O)n(-c4ccccc4)c(=O)n3[C@H]2[C@H](O)[C@@H]2O[C@H]12)c1cn([C@@H]2COC[C@H]2O)nn1`, the composite z-score was determined as 0.433.

Regarding `COc1cc(O)c(C(=O)C=Cc2ccc3c(c2)OCO3)c(OC)c1`, the composite z-score was -0.19.

Compound `COC(=O)CC=C[C@@H](C)[C@@H](C=NO[C@H](C)c1cn([C@H](CO)Cc2ccccc2)nn1)NS(=O)(=O)c1ccc(C)cc1` gave a composite z-score of 0.0757.

`COc1ccc(O[C@H]2C=C[C@@H](c3ccccc3)O[C@@H]2COC(=O)CCC(C)=NO[C@@H]2O[C@H](COC(C)=O)[C@@H](OC(C)=O)[C@H](OC(C)=O)[C@H]2OC(C)=O)cc1`: the composite z-score is 0.641.

As to `CCOC(=O)NN=C1C[C@@H](O)[C@@H](O)[C@@H]2[C@@H]3C(=O)N(Cc4ccc5c(c4)OCO5)C(=O)[C@@H]3CC[C@H]12`, the composite z-score was -0.289.

`CCOC(=O)[C@H](CC(C)C)NC(=O)CCC1CC(OC(=O)NCc2cccc3ccccc23)CC2(CCCC(COC(=O)NCCC(C)C)O2)O1` (some centres undefined): the composite z-score worked out at 0.92.

`CC(C)=CCCC(C)=CCON=C1C[C@@H](O)[C@@H](O)[C@@H]2[C@@H]3C(=O)N(C[C@@H]4CCCO4)C(=O)[C@@H]3CC[C@H]12` came in with a composite z-score of 0.945.
